This passage reports outcome and Potency results from PubChem BioAssay (NCATS).

Each structure is given as a SMILES string. Results filed as inconclusive are left out. Activity calls are given as the source filed them. The call rests on the fitted dose curve; in most records, active means well fitted curve in the direction sought with a large enough effect; inconclusive means small, poorly fitted or top-dose-only effect, or another doubt; inactive means no such curve, though single readings can be large; an effect the other way counts as inactive or inconclusive.

The target of assay [1] is Metallo-beta-lactamase type 2 (Klebsiella pneumoniae) (UniProt C7C422). As to the kind of experiment: qHTS to identify inhibitors of the New Delhi Metallo-beta-lactamase (NDM): assay validation screen against the NCATS LOPAC Collection (AID 1794843).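 Further: nitrocefin turnover by NDM-1 measured as 485 nm absorbance at plateau.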 The settings on record: NDM-1 enzyme, nitrocefin hydrolysis, absorbance 485 nm; series mostly up to 38.4 µM. The method, boiled down:
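Nitrocefin hydrolysis (50 uM substrate stock) by NDM-1, 2 nM final, was followed by 485 nm absorbance after compound preincubation; buffer was 50 mM HEPES pH 7.0, 1 uM ZnSO4, 0.01% Tween20.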
A general note: qHTS replaces the single test concentration by a dilution series.

The target in assay [2] is Glutathione peroxidase 1 (Homo sapiens) (UniProt P07203). As to the kind of experiment: Primary qHTS Assay for Inhibitors of Recombinant Selenoprotein Glutathione Peroxidase 1 (GPX1) (AID 1845191). Further: nearly all actives have a fitted effect of over 65% in size. The settings on record: recombinant GPX1, GR-coupled NADPH fluorescence, 15 min; series mostly up to 48.8 µM. The gist of the method:
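Recombinant GPX1 (10 nM final) was preincubated with compound for 30 min at room temperature, then reacted with 1 mM GSH, 0.5 mM CHP, 0.5 mM NADPH and 100 nM glutathione reductase; NADPH fluorescence (340/450 nm) was read at 0 and 15 min.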

Assay [3] addresses Phospholipid hydroperoxide glutathione peroxidase GPX4 (Homo sapiens) (UniProt P36969). Kind of assay: Primary qHTS Assay for Inhibitors of Recombinant Selenoprotein Glutathione Peroxidase 4 (GPX4) (AID 1845192). Further: nearly all actives have a fitted effect of over 65% in size. Conditions: recombinant GPX4, GR-coupled NADPH fluorescence, 15 min; series mostly up to 50 µM. The method, boiled down: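 GR-coupled readout: 100 nM GR, 1 mM GSH, 0.5 mM NADPH; NADPH fluorescence (ex 340/em 450 nm) read at t=0 and after 15 min RT. GPX4 200 nM, preincubated 30 min with compound; substrate 0.5 mM CHP.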

A short description of assay [4]: Quantitative High-Throughput drug screen in 47 multiple myeloma cell lines against the NCATS MIPE library collection: AMO1_DSMZ cell viability assay (AID 1918927; further: nearly all actives have a fitted effect of over 30% in size). Conditions: AMO1 myeloma cells viability, CellTiter-Glo ATP luminescence, 48 h; series mostly up to 45.8 µM. The gist of the method: (§1)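 Viability readout: CellTiter-Glo luminescence following 5 min room-temperature incubation with reagent. Prior exposure: 48 h, 37C, humidified 5% CO2, 500 cells per well.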
In general terms: In ATP-based viability assays light output follows the ATP content of the culture.

Assay [5] can be described thus: Quantitative High-Throughput drug screen in 47 multiple myeloma cell lines against the NCATS MIPE library collection: ARD_JJKsccE7 cell viability assay (AID 1918929). Conditions: ARD myeloma cell line viability, CellTiter-Glo, 48 h; series mostly up to 45.8 µM. The gist of the method: as §1
Assay [6] is described as follows: Quantitative High-Throughput drug screen in 47 multiple myeloma cell lines against the NCATS MIPE library collection: Karpas620_DSMZ cell viability assay (AID 1918959). Further: nearly all actives have a fitted effect of over 30% in size. Further: potency means the concentration at half of the fitted maximal effect. Conditions: Karpas620 myeloma viability, CellTiter-Glo ATP luminescence, 48 h; series mostly up to 45.8 µM. The method, boiled down:
as §1

Assay [7] in a line: Quantitative High-Throughput drug screen in 47 multiple myeloma cell lines against the NCATS MIPE library collection: KMM1_JCRB cell viability assay (AID 1918960). Further: nearly all actives have a fitted effect of over 30% in size. The settings on record: KMM1 myeloma viability, CellTiter-Glo ATP luminescence, 48 h; series mostly up to 45.8 µM. The method, boiled down:
(§2)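 Luminescence from CellTiter-Glo, taken after 5 min at room temperature, reports cellular ATP as viability. Cells (500 per well) had been treated 48 h at 37 °C with MIPE 4.0 compounds, scaled between DMSO and medium-only controls.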

A short description of assay [8]: Quantitative High-Throughput drug screen in 47 multiple myeloma cell lines against the NCATS MIPE library collection: JIM3_ECACC cell viability assay (AID 1918963; further: nearly all actives have a fitted effect of over 35% in size). Conditions: JIM3 myeloma viability, CellTiter-Glo ATP, 48 h; series mostly up to 45.8 µM. The method, boiled down: as §1
A short description of assay [9]: Quantitative High-Throughput drug screen in 47 multiple myeloma cell lines against the NCATS MIPE library collection: JIM1_ECACC cell viability assay (AID 1918964). Conditions: JIM1 myeloma viability, CellTiter-Glo ATP luminescence, 48 h; series mostly up to 45.8 µM. The method, boiled down:
as §1

A short description of assay [10]: Quantitative High-Throughput drug screen in 47 multiple myeloma cell lines against the NCATS MIPE library collection: FR4_PLB cell viability assay (AID 1918924; further: nearly all actives have a fitted effect of over 35% in size). Conditions: FR4_PLB myeloma cells viability, CellTiter-Glo ATP, 48 h; series mostly up to 45.8 µM. The method, boiled down:
as §1

Assay [11] in a line: Quantitative High-Throughput drug screen in 47 multiple myeloma cell lines against the NCATS MIPE library collection: Delta47_JCRB cell viability assay (AID 1918925; further: nearly all actives have a fitted effect of over 45% in size; further: potency means the concentration at half of the fitted maximal effect). Conditions: Delta47 myeloma viability, CellTiter-Glo ATP, 48 h; series mostly up to 45.8 µM. The method, boiled down: as §1
A short description of assay [12]: Quantitative High-Throughput drug screen in 47 multiple myeloma cell lines against the NCATS MIPE library collection: Karpas417_ECACC cell viability assay (AID 1918961). The settings on record: Karpas417 myeloma viability, CellTiter-Glo ATP luminescence, 48 h; series mostly up to 45.8 µM. The gist of the method: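 Approved and investigational drugs from MIPE 4.0 were added by pin tool to 500 cells per well. After 48 hours at 37C, ATP-based CellTiter-Glo luminescence indicated remaining viability.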

The nature of assay [13]: Quantitative High-Throughput drug screen in 47 multiple myeloma cell lines against the NCATS MIPE library collection: KHM11_PLB cell viability assay (AID 1918962). Further: nearly all actives have a fitted effect of over 35% in size. The settings on record: KHM11 myeloma cell viability, CellTiter-Glo ATP luminescence, 48 h; series mostly up to 45.8 µM. The gist of the method: as §1
A short description of assay [14]: Quantitative High-Throughput drug screen in 47 multiple myeloma cell lines against the NCATS MIPE library collection: EJM_DSMZ cell viability assay (AID 1918926; further: nearly all actives have a fitted effect of over 30% in size). Conditions: EJM myeloma cell viability, CellTiter-Glo ATP, 48 h; series mostly up to 45.8 µM. The gist of the method:
as §1

The nature of assay [15]: Quantitative High-Throughput drug screen in 47 multiple myeloma cell lines against the NCATS MIPE library collection: ARP1_JJKsccF8 cell viability assay (AID 1918928; further: nearly all actives have a fitted effect of over 40% in size). The settings on record: ARP1 myeloma cells viability, CellTiter-Glo ATP, 48 h; series mostly up to 45.8 µM. The gist of the method:
as §2

For assay [16], the target named is Nuclear receptor subfamily 1 group I member 3 (Homo sapiens) (UniProt Q14994). As to the kind of experiment: Primary qHTS for antagonist of constitutive androstane receptor (CAR) against the NCATS DSHEA and TCM libraries (AID 1794836). The settings on record: CAR reporter cell assay, antagonist mode, luciferase; series mostly up to 40 µM. The gist of the method:
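HepG2 cells stably carrying hCAR and a CYP2B6 luciferase reporter (2,500 cells/well) attached for 5 h, then received compounds with 48 uM CITCO for 24 h at 37C. ONE-Glo luminescence read antagonism; CellTiter-Fluor (405/540 nm) gave viability.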

Assay [17] concerns the target Luciferin 4-monooxygenase (Photinus pyralis) (UniProt P08659). As to the kind of experiment: Primary firefly luciferase (FLuc) qHTS assay for identification of artifact compounds. (AID 1845220). Further: nearly all actives have a fitted effect of over 60% in size. The settings on record: purified firefly luciferase, luminescence, 5 min; series mostly up to 54.1 µM. The gist of the method:
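Reaction readout was CCD-imaged luminescence, taken 5 min after adding 10 nM purified firefly enzyme to compound-treated wells holding 10 uM luciferin and ATP in pH 7.6 buffer.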

The test system of assay [18] is Nanoluciferase (engineered Oplophorus gracilirostris luciferase). Kind of assay: Primary Nanoluciferase (NLuc) qHTS assay for identification of artifact compounds. (AID 1845222). Conditions: NLuc-conditioned medium, Nano-Glo luminescence, 5 min; series mostly up to 54.1 µM. The method, boiled down: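 Concentration-response data were obtained by luminescence after 5 min with Nano-Glo substrate at 1:100. The enzyme was diluted S16 NLuc-expressing cell medium, preincubated with compound for 15 min at RT. Curves were fitted with a 4-parameter Hill model.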

The nature of assay [19]: Primary redox qHTS assay for identification of artifact compounds. (AID 1845223). Conditions: Amplex Red/HRP redox cycling with DTT, fluorescence; series mostly up to 53.8 µM. The gist of the method:
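Amplex Red (25 uM) and HRP (250 mU/mL) in HBSS, with compounds for 15 min, then 250 uM DTT for 30 min, room temperature, dark. Fluorescence 525/598 nm read; normalized to DMSO and 10 uM DA3003; Hill fit.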

Nuclear receptor subfamily 1 group I member 3 (Homo sapiens), sequence (Q14994 whole entry, looked up): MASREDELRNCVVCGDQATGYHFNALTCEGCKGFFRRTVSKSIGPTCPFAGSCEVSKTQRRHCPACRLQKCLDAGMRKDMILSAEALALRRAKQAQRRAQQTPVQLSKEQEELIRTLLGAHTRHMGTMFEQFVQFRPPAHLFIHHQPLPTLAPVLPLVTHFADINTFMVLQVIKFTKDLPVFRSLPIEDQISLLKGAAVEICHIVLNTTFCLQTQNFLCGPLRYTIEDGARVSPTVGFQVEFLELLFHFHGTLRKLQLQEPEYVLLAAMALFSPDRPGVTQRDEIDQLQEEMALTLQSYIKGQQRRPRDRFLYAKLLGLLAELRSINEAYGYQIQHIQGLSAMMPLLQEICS
Metallo-beta-lactamase type 2 (Klebsiella pneumoniae), sequence (C7C422 whole entry, looked up): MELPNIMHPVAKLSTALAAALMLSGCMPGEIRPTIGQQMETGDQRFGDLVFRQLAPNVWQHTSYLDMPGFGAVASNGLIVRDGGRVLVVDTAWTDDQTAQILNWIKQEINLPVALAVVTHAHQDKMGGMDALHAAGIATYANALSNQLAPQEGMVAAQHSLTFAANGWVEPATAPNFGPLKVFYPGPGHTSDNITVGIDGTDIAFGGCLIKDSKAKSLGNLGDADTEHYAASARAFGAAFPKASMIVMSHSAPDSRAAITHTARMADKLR
Glutathione peroxidase 1 (Homo sapiens), sequence (P07203 whole entry, looked up): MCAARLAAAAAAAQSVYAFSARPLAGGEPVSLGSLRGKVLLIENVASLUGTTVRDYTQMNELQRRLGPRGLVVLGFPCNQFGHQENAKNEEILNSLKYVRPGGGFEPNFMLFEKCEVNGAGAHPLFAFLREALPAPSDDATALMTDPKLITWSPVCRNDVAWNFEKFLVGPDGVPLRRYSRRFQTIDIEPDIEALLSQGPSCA
Phospholipid hydroperoxide glutathione peroxidase GPX4 (Homo sapiens), sequence (P36969 whole entry, looked up): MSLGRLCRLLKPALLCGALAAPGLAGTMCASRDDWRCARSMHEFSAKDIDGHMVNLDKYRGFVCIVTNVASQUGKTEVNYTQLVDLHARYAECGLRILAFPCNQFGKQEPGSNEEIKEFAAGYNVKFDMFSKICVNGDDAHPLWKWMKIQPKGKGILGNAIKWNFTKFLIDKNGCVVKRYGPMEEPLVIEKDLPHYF

Turning to `CN1C(=O)CCS(=O)(=O)C1c1ccc(Cl)cc1` (stereo not drawn), the molecule was called inactive in assay [1] and in assay [9]. In addition, the Potency entry in assay [2], in assay [3], in assay [4], in [5], in [6] and in assay [7] was “inactive” each time. For the same molecule, the Potency result in assay [8] was “inactive”.
Take `CCC(C)C(C)(COC(N)=O)COC(N)=O` (stereo not drawn): the Potency result in [2] and in assay [3] was “inactive” throughout.
For `CN1C[C@H](C(=O)N[C@]2(C)O[C@@]3(O)[C@@H]4CCCN4C(=O)[C@H](Cc4ccccc4)N3C2=O)C=C2c3cccc4[nH]cc(c34)C[C@H]21`, the Potency result in [2] was “inactive”.
As for `COP(=S)(OC)Oc1cc(Cl)c(Cl)cc1Cl`, the Potency result in assay [2] and in assay [3] was “inactive” throughout.
Turning to `O=P1(N(CCCl)CCCl)NCCCO1` (stereo not drawn), in [1], the molecule was called inactive. The Potency result in [2], in assay [3], in assay [10], in assay [5], in [12] and in assay [13] was “inactive” throughout. In addition, the Potency in assay [11] is 14.8 µM (active); in assay [6] it was 18.7 µM (active).
As for `CC(C)c1cccc(C(C)C)c1O`, the call in assay [1] and in assay [9] was inactive. Further, the Potency result in assay [2], in [3], in [10], in assay [11], in [14] and in assay [4] was “inactive” in each case. Further, the Potency entry in assay [15], in [5], in assay [6], in assay [7] and in assay [8] was “inactive” throughout.
Turning to `C[C@]12CCC(=O)C=C1CC[C@@H]1[C@@H]2CC[C@]2(C)C(=O)CC[C@@H]12`, the Potency entry in assay [2] and in assay [3] was “inactive” each time.
As for `CC(C)[C@H]1C(=O)N2CCC[C@H]2[C@]2(O)O[C@](NC(=O)[C@@H]3C[C@@H]4c5cccc6[nH]cc(c56)C[C@H]4N(C)C3)(C(C)C)C(=O)N12`, the Potency result in assay [2] is “inactive”.
`C[C@@H]1CC2=CC(=O)CC[C@@H]2[C@H]2CC[C@@]3(C)[C@@H](CC[C@]3(C)O)[C@@H]21`: the Potency entry in [2] and in [3] was “inactive” throughout.
For the molecule `CCCCCN(C)CCC(O)(P(=O)(O)O)P(=O)(O)O`, the molecule was classed as inactive in [1]. In addition, the Potency entry in [2] and in assay [3] was “inactive” in each case.
For `O=C(O)CCCC[C@@H]1SC[C@@H]2NC(=O)N[C@@H]21`, the result in assay [16] was inactive.
In the case of `NCCc1ccc(O)cc1`, the molecule was called inactive in assay [1]. In addition, the Potency entry in [2] and in [3] was “inactive” in each case.
For the molecule `NNC(=O)c1ccncc1`, in [16], the result was inactive.
On to `CC(C)N(CCC(C(N)=O)(c1ccccc1)c1ccccn1)C(C)C` (stereo not drawn), for which the molecule was called inactive in [1], in assay [17], in assay [18] and in [19]. For the same molecule, the Potency entry in [2] and in [3] was “inactive” each time.
Consider `C[C@]12CC[C@@H]3c4ccc(OC(=O)N(CCCl)CCCl)cc4CC[C@H]3[C@@H]1CC[C@@H]2O`, for which the Potency result in assay [2] and in [3] was “inactive” throughout.
Regarding `O=c1[nH]oc2c1CCNC2`, the outcome in assay [1] was inactive. The Potency result in [2] and in [3] was “inactive” throughout.
For the molecule `Cc1ccc(C(C)C)c(O)c1`, the outcome in assay [16] was inactive.
As for `O=c1oc2ccccc2c(O)c1Cc1c(O)c2ccccc2oc1=O`, the Potency result in [2] and in assay [3] was “inactive” each time.
